HPGD inh: qHTS Assay for Inhibitors of HPGD (15-Hydroxyprostaglandin Dehydrogenase); 15-hydroxyprostaglandin dehydrogenase [NAD(+)] (Homo sapiens), P15428; purified HPGD, NADH fluorescence kinetic, PGE2 substrate; Potency, µM, inactives show at the top dose activity change, negative = inhibition, actives largely listed as inhibitors; 150,000 compounds, 4.3% hits; note: potency is the fitted concentration of half-maximal effect
Target sequence (P15428 whole entry, looked up): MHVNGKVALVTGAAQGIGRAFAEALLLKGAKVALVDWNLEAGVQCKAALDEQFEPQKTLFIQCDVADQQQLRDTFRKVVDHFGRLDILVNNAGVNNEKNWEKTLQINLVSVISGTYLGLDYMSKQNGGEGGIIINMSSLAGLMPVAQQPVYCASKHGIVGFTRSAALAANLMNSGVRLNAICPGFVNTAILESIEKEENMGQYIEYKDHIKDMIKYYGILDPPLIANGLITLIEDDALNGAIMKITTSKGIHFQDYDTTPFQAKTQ
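NADH formation kinetics: reaction with 30 uM PGE2 and 1 mM NAD+ (final), 20 nM enzyme, Tris-HCl pH 8 with Tween 20, after 15 min compound preincubation at room temperature. Fluorescence change, last versus first of five reads.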
ALDH1A1 block: qHTS Assay for Inhibitors of Aldehyde Dehydrogenase 1 (ALDH1A1) | Purified ALDH1A1, NADH fluorescence, propionaldehyde substrate | Potency, µM (highest dose often 75.3 µM), without a hit: at the top dose activity, negative = inhibition, most hits filed as inhibitors | 220,000 compounds, 7.3% hits;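 note: potency is the fitted concentration of half-maximal effect; plate controls were no enzyme wells and a reference inhibitor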
PNC assembly inh: High Content Assay for Compounds that inhibit the Assembly of the Perinucleolar Compartment; PC3M PTB-GFP, PNC prevalence imaging, 16 h; active compounds read low; activity change (PNC), negative = inhibition, % at 10 µM; 140,000 compounds, 3.1% hits;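 active = readout at or below -70, meaning at least 70% loss of cells showing the perinucleolar compartment, a nuclear body marking cancer cells; inconclusive = readout between -30 and a set limit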;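 note: plate controls were DMSO wells for no effect and camptothecin positive control wells for full effect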
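Read-out is percentage of cells bearing a perinucleolar compartment, from automated 20x imaging of fixed, Hoechst-stained PC3M PTB-GFP cells. Cells were seeded 4 h, then exposed 16 h to compound (23 nl of library stock) in duplicate plates.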
Active calls of the source: *; [ ] = remark or other dose. Rows were chosen to be rich in hits. Some 11% of all compounds tested hit in one or more screens of this group. Unless noted, calls come from the whole dose curve; as a rule, active = well fitted inhibition curve with a large enough effect (not every such curve was filed as active); inconclusive = small, poorly fitted or top-dose-only effect, or another doubt; inactive = no such curve, though single readings can be large or run the other way. Unless noted, % is set by controls: 0 for no effect and ±100 for the full control effect.

For C/[N+]([O-])=C\c1coc2ccccc2c1=O the results were HPGD inh -9%, ALDH1A1 block 2% and PNC assembly inh 25.
`COc1ccc(NC(=O)CSc2ccc3c4c(cccc24)C(=O)c2ccccc2-3)cc1` gave HPGD inh -13%, ALDH1A1 block 0% and PNC assembly inh 48.
For CC1(C)CC(=O)C=C(Nc2ccccc2F)C1 the results were HPGD inh 22µM*, ALDH1A1 block inconclusive and PNC assembly inh inconclusive.
Nc1cc2c(cc1[N+](=O)[O-])OCCOCCOCCO2 was read as ALDH1A1 block -1%.
CCn1cnc2sc(C(=O)N(Cc3ccc(N(C)C)cc3)Cc3ccco3)c(C)c2c1=O was read as HPGD inh -14%, ALDH1A1 block 8.9µM* and PNC assembly inh inconclusive.
Nc1nnc(SC2CC(=O)N(c3ccccc3)C2=O)s1 (centres undefined) was read as HPGD inh 32µM*, ALDH1A1 block 3.5µM* and PNC assembly inh 11.
`COc1cc2c3nnc(-c4ccc(F)cc4)c-3cn(Cc3cccc(C)c3)c2cc1OC` gave HPGD inh -6%, ALDH1A1 block 2% and PNC assembly inh -10.
`C=CCNc1nnc(SC2CC(=O)N(c3ccc(OCCC)cc3)C2=O)s1` (centres undefined) gave HPGD inh 14µM*, ALDH1A1 block 0.56µM* and PNC assembly inh 38.
For CC1CN(Cc2cc(=O)[nH]c(C3CC3)n2)CC(C)O1 (centres undefined) the results were HPGD inh -10%, ALDH1A1 block 5% and PNC assembly inh 9.
For Cc1ccc(C(O)(C(=O)NN(C(=O)c2ccccc2)c2ccccc2)c2ccc(C)cc2)cc1 the results were HPGD inh 0%, ALDH1A1 block 4% and PNC assembly inh 13.
CCCN1C(=O)/C(=C/c2ccc(C)o2)SC1=Nc1ccc(OC)cc1 was read as HPGD inh 25µM*, ALDH1A1 block 3.5µM* and PNC assembly inh 31.
`O=C(O)CS(=O)CC(=O)Nc1cccc(C(F)(F)F)c1` (centres undefined) gave ALDH1A1 block 1.8µM*.
For CC(C)COP(=O)(CNC(=O)CN1C(=O)c2ccccc2S1(=O)=O)OCC(C)C the results were HPGD inh -13%, ALDH1A1 block 4% and PNC assembly inh -82*.
For O=C(NNc1ccc(Cl)cc1)c1sccc1Cl the results were ALDH1A1 block 8.9µM*.
For CC(C)(C)NC(=O)CSc1nnc(-c2ccncc2)o1 the results were HPGD inh -5%, ALDH1A1 block 3% and PNC assembly inh inconclusive.
COc1nc(OC)nc(N2CCC(C(=O)NCc3cccs3)CC2)n1 was read as HPGD inh -18%, ALDH1A1 block -1% and PNC assembly inh 21.
`O=C(NCCN1CCOCC1)N1c2ccccc2Sc2ccccc21` gave HPGD inh -11%, ALDH1A1 block 7% and PNC assembly inh 52.
NC(=O)c1ncc(C(F)(F)F)cc1Cl was read as ALDH1A1 block 0%.
For FC(F)(F)C(F)(F)c1nnc2ccc(-n3ccnc3)nn12 the results were ALDH1A1 block 8%.
Cn1nnnc1SCc1ccc(C(=O)Nc2ccccc2F)cc1 was read as HPGD inh 16µM*, ALDH1A1 block inconclusive and PNC assembly inh -4.
CCOC(=O)c1ccc(Cl)c(NC(=O)c2ccc(-c3ccccc3)cc2)c1 was read as HPGD inh -8%, ALDH1A1 block 13% and PNC assembly inh -1.
`C=CCNC(=O)c1ccc(CNS(=O)(=O)c2ccc(NC(C)=O)cc2)cc1` gave HPGD inh 20µM*, ALDH1A1 block -5% and PNC assembly inh 26.
C=C(C)[C@H]1CC[C@]2(CO)CC[C@]3(C)[C@@H](CC[C@H]4[C@@]5(C)CC[C@@H](O)C(C)(C)[C@@H]5CC[C@@]43C)[C@H]12 was read as HPGD inh -6% and ALDH1A1 block 11%[20.9 µM].
For COc1ccc2c(c1)N(CC[C@H]1CCCCN1C)c1ccccc1S2 the results were HPGD inh -8% and ALDH1A1 block 10%[13.5 µM].
O=C(NC1CCCC1)C(c1cccs1)N(CC1CCCO1)C(=O)Cc1cccs1 (centres undefined) was read as HPGD inh -3%, ALDH1A1 block -2% and PNC assembly inh inconclusive.
O=S(=O)(/N=C(\Sc1ccc(Cl)cc1)c1ccccc1)c1ccccc1 was read as HPGD inh 20µM*, ALDH1A1 block -19% and PNC assembly inh 25.
COc1ccc(-c2nc3c(c4c2C[C@H](c2ccccc2)OC4)CN(S(=O)(=O)c2ccc(C)cc2)CC3)c(C)c1 was read as HPGD inh -4% and ALDH1A1 block inconclusive.
For COc1ccc(-c2cc3nc(C)cc(N4CC(C)CC(C)C4)n3n2)cc1 (centres undefined) the results were HPGD inh inconclusive, ALDH1A1 block -5% and PNC assembly inh 169.
O=[N+]([O-])c1cccc(/C=C2\CCC(/C=N/Nc3ccc4ccccc4n3)=C2N2CCOCC2)c1 was read as HPGD inh -11%, ALDH1A1 block inconclusive and PNC assembly inh 3.
Screening Cc1ccc(-c2nc(C#N)c(NCCc3ccccn3)o2)cc1 returned HPGD inh inconclusive, ALDH1A1 block inconclusive and PNC assembly inh 3.
Screening O=C(COC(=O)c1cc(S(=O)(=O)N2CCOCC2)cs1)c1ccccc1 returned HPGD inh -5%, ALDH1A1 block -3% and PNC assembly inh inconclusive.
Screening CCc1ccccc1NC(=O)C(CC)Sc1nc2cc3c(cc2c(=O)n1Cc1ccco1)OCO3 (centres undefined) returned HPGD inh 5%, ALDH1A1 block inconclusive and PNC assembly inh inconclusive.
`CC(C)(C)C(=O)NNC(=O)COc1ccc2ccccc2c1Br` gave ALDH1A1 block -9%.
Screening Cc1ccc(CSC2=NCCN2C(=O)C2CC2)cc1 returned HPGD inh 1%, ALDH1A1 block 13% and PNC assembly inh 11.
`Cc1ccccc1NC(=S)/C(=C(\[O-])c1ccc(C)c([N+](=O)[O-])c1)[n+]1ccccc1` gave HPGD inh -2%, ALDH1A1 block -13% and PNC assembly inh -20.
Cc1cc(C)c2oc(-c3ccc(C)c(NC(=S)NC(=O)/C=C/c4ccco4)c3)nc2c1 was read as HPGD inh -15%, ALDH1A1 block -8% and PNC assembly inh inconclusive.
Cc1cc(C)cc(NC(=O)CN2CCCN(S(=O)(=O)c3ccc(Br)s3)CC2)c1 was read as HPGD inh -12%, ALDH1A1 block inconclusive and PNC assembly inh 12.
For O=C(O)CCCNC(=O)/C=C/c1ccco1 the results were ALDH1A1 block 22µM*.
For O=C1C2C3C=CC(C3)C2C(=O)N1CCc1ccccc1 (centres undefined) the results were HPGD inh -23%, ALDH1A1 block 11µM* and PNC assembly inh 13.
`Cc1ccc(CCNC(=O)NC(C)(C)C)cc1` gave HPGD inh -6%, ALDH1A1 block 5% and PNC assembly inh -13.
CC1CCCC(NC2CCCCNC2=O)C1 (centres undefined) was read as HPGD inh -5%, ALDH1A1 block 9% and PNC assembly inh 47.
Screening O=C(CNC1CCCCCC1)Nc1ccccc1N1CCOCC1 returned ALDH1A1 block -10%.
`COc1ccc(C(=O)n2nc(C)c(Br)c2C)cc1` gave HPGD inh -8%, ALDH1A1 block 10µM* and PNC assembly inh inconclusive.
Screening CCN(CC)S(=O)(=O)N1CCC(C(=O)NCCN2CCOCC2)CC1 returned HPGD inh -15%, ALDH1A1 block 10µM* and PNC assembly inh -7.
COc1cccc(CNC(=O)CN2C(=O)CC(c3ccccc3)=Nc3ccccc32)c1 was read as ALDH1A1 block 35µM*.
For O=C(NC(c1ccccc1)c1ccccc1)c1ccc(Br)o1 the results were HPGD inh -2%, ALDH1A1 block 0.79µM* and PNC assembly inh 35.
For O=C1NC(c2cccc(Br)c2)=N/C1=C\c1ccco1 the results were HPGD inh inconclusive, ALDH1A1 block 11µM* and PNC assembly inh 10.
